# Experimental data as given in the supplement of paper PMC6555819.
# Key:
# Test in all cases: PBM binding z-score (relative to random genomic background probes); higher = stronger binding; sequences stand for … in GC…GCGATTGACAGCGTAGAATGAAGG
# [1] = system: PPARg:RXRa DBDmut IVT, anti-RXR (DBD mutation: RXRa K156A/R161A, NR concentration 270 nM, RXRa partner concentration 90 nM)
# Outline: (§1)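 Each nuclear receptor dimer, without ligand, was incubated for 1 h on custom Agilent 4×180K protein-binding microarrays. Binding was detected with antibodies against each partner (one per run), and scanned fluorescence was regression-normalized. The binding z-scores are referenced to random human genomic background probes.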
# [2] = system: PPARg:RXRa IVT, anti-PPARg (NR concentration 270 nM, RXRa partner concentration 90 nM)
# Outline: as §1
# [3] = system: PPARg DBDmut:RXRa IVT, anti-PPARg (DBD mutation: PPARg1 K132A/R137A, NR concentration 270 nM, RXRa partner concentration 90 nM)
# Outline: as §1
# [4] = system: PPARg DBDmut IVT, anti-PPARg (DBD mutation: PPARg1 K132A/R137A, NR concentration 270 nM)
# Outline: as §1
# [5] = system: PPARg homodimer (NR concentration 180 nM)
# Outline: as §1
# [6] = system: PXR:RXRa (NR concentration 270 nM, RXRa partner concentration 90 nM)
# Outline: as §1
# [7] = system: PXR homodimer (NR concentration 270 nM)
# Outline: as §1
# [8] = system: RARa:RXR (NR concentration 270 nM, RXRa partner concentration 90 nM)
# Outline: as §1
# [9] = system: RARa homodimer (NR concentration 270 nM)
# Outline: as §1
# [10] = system: RARb:RXRa (NR concentration 270 nM, RXRa partner concentration 90 nM)
# Outline: as §1
# [11] = system: RARb homodimer (NR concentration 270 nM)
# Outline: as §1
# [12] = system: RARg:RXRa (NR concentration 270 nM, RXRa partner concentration 90 nM)
# Outline: as §1
# [13] = system: RARg homodimer (NR concentration 270 nM)
# Outline: as §1
# [14] = system: RXRa DBDmut IVT, anti-RXR (DBD mutation: RXRa K156A/R161A, NR concentration 90 nM)
# Outline: as §1
# [15] = system: RXRa homodimer (NR concentration 180 nM)
# Outline: as §1
# [16] = system: THRa:RXRa (NR concentration 90 nM, RXRa partner concentration 90 nM)
# Outline: as §1
# [17] = system: THRa homodimer (NR concentration 90 nM)
# Outline: as §1
# [18] = system: VDR homodimer (NR concentration 270 nM)
# Outline: as §1
Sequence,PBM binding z-score [1],PBM binding z-score [2],PBM binding z-score [3],PBM binding z-score [4],PBM binding z-score [5],PBM binding z-score [6],PBM binding z-score [7],PBM binding z-score [8],PBM binding z-score [9],PBM binding z-score [10],PBM binding z-score [11],PBM binding z-score [12],PBM binding z-score [13],PBM binding z-score [14],PBM binding z-score [15],PBM binding z-score [16],PBM binding z-score [17],PBM binding z-score [18]
TGAATGAGGTTAAAGATCATGGAACGTGGCGTCG,1.79,3.19,0.0999,-0.204,0.9,2.49,0.119,3.73,0.174,2.04,0.734,2.46,1.32,0.839,4.34,2.79,0.35,0.314
CGTCCAAGGTCAATGCTAGGTCAGTGGAAGCATT,3.31,3.57,-0.546,-0.435,5.36,4.87,1.99,6.1,1.39,5.17,4.74,7.51,6.88,3.57,4.86,4.32,2.84,3.57
GCTACTTGGTCAGTAAAAGGTCACACACCGGTCG,1.59,3.24,0.501,1.24,5.33,5.09,1.32,6.09,2.99,4.23,5.14,5.37,5.09,0.64,5.41,3.55,2.08,2.09
CGTCACAGTTCAAGGTAACGTAACAGAAAGCAGC,0.275,1.23,0.33,0.734,0.946,1.93,0.75,1.78,0.462,2.73,1.63,2.45,2.53,2.69,2.14,2.24,1.24,1.53
ATCTCTAGGTAAGACTCAGTTAAGTGAAGAACGC,1.7,1.21,0.936,1.52,0.709,0.115,0.648,0.211,1.29,0.0635,0.172,0.0663,0.313,0.443,0.197,0.607,0.783,0.377
ATATGTAGGTAAAGGGTCATTCAGGTTGGTTCGC,7.14,7.26,2.33,1.19,3.33,5.22,2.87,5.04,2.48,3.53,4.14,4.11,3.22,2.01,4.98,3.26,1.71,4.15
AGAGACAGGTGATGAAGGTAACTCAGGCTATCAT,-0.111,0.416,0.748,0.187,0.847,0.283,0.671,0.263,1.15,0.706,0.746,0.284,0.541,-0.709,0.56,1.25,0.485,0.0584
ACTAGTTGGTCTGCTGAGGTCACACACAATTCGG,0.557,1.95,0.686,1.46,2.32,4.42,1.43,3.73,0.842,3.2,3.79,3.33,2.94,1.37,3.45,4.32,5.25,3.1
CGAACTTGGTCAGAACAGGACAGTGAAGGATGAT,-0.158,0.0276,0.221,-0.53,-0.163,-0.41,0.0699,0.0937,-0.39,0.542,0.311,0.432,0.829,-0.105,0.172,1.09,-0.102,-0.116
GCATACAGGTAATACAAGGTGAAAGTCCGATTGT,0.771,1.43,0.568,-0.128,0.379,0.708,0.62,1.48,0.481,0.594,1.04,0.773,0.617,0.25,0.894,4.17,1.16,0.161
AGAATGAGGTTATACGTAGATTAGGGAAGAAAGT,3.81,2.24,1.48,1,0.912,1.38,0.713,1.72,0.516,1.63,0.89,1.67,1.05,1.49,2.3,2.27,0.694,1.09
GGAACGAGGGCATTCGAGTAGATAGCATGGCGAT,2.87,2.05,-0.011,-0.669,-0.256,0.557,-0.0789,0.335,-0.251,1.56,0.0849,0.96,1.23,3.24,0.859,1.41,-0.662,1.51
TCTATTAGTTGAAGGGCAACCGGCGAGTCCGTTT,2.36,0.473,0.341,0.729,1.25,0.943,0.705,0.455,0.951,1.74,1.33,0.436,0.37,1.69,0.567,0.217,0.172,0.963
AGTCAAAGTTCAGGCCGAGGTAACGTAAAGCACG,-0.249,1.8,0.687,0.000554,2.4,3.17,1.77,3,0.163,4.4,3.34,5.07,4.99,3.1,2.85,3.78,1.3,2.53
GCTATTAGTTGAAAAGGCAACCGAATGATTCTCG,-0.116,-0.52,0.324,0.295,1.02,-0.0791,0.363,0.226,0.557,0.109,-0.358,0.0252,0.283,0.693,0.0743,-0.197,-0.317,0.154
